DT40 TDP1 no CPT = qHTS for Inhibitors of human tyrosyl-DNA phosphodiesterase 1 (TDP1): qHTS in cells in absence of CPT. Potency, µM (titrated, usually from 46.2 µM), inactives show top-dose activity change, negative = growth inhibition, most hits filed as inhibitors. AID 686978, 2013. actives 15% (n = 420,000). DT40 Tdp1-/- hTDP1 cells, no CPT, ATP luminescence, 48 h; note: potency is the fitted concentration of half-maximal effect; nearly all actives have a fitted effect of over 55% in size
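Seeded 400 DT40-hTDP1 cells/well (vehicle DMSO, no 20 nM CPT); pinned compounds; ≥48 hr at 37 °C; CellTiter-Glo luminescence as viability measure.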
IL-1B inflam inh = qHTS for Inhibitors of Inflammasome Signaling: IL-1-beta AlphaLISA Primary Screen. activity change, % at 57.5 µM. actives 4.7% (n = 360,000). THP-1 LPS/ATP IL-1B secretion, AlphaLISA, 16 h; hits give low values; in the data active = activity change below about -50%; inconclusive = mostly about -30% to -49%
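THP-1 cells pretreated 1 hr with compounds (up to 57.5 uM final), then stimulated with LPS (250 ng/mL final) plus ATP (1.25 mM final); secreted IL-1B measured by AlphaLISA after 16 hr, decreased signal indicating inhibition.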
HT1080 IDH1KD tx = qHTS for induction of synthetic lethality in tumor cells producing 2HG: qHTS for the HT-1080-IDH1KD cell line; Potency, µM (doses to about 46.1 µM), inactives show at the top dose activity, negative = toxicity, hits mostly cytotoxic; HT-1080 IDH1 knockdown viability, ATP luminescence, 48 h; actives 2% (n = 360,000); AID 686971, 2013;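 note: potency is the fitted concentration of half-maximal effect; 0% = DMSO wells and -100% = cell-free medium wells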
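In this qHTS, HT-1080 cells depleted of IDH1 are exposed for 48 h at 37 °C to compound titrations. Toxicity is scored from CellTiter-Glo luminescence, with DMSO as full viability and medium alone as none.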
ELG1 repair inh = qHTS screen for small molecules that inhibit ELG1-dependent DNA repair in human embryonic kidney (HEK293T) cells expressing luciferase-tagged ELG1; HEK293T ELG1-luciferase reporter, luminescence, 16 h; DNA damage induced by 5-fluorouridine; Potency, µM (top dose mostly 46.1 µM), for inactives: at the top dose activity change, negative = inhibition, usual class: inhibitors; actives 2.3% (n = 330,000); AID 504467, 2011; note: potency is the fitted concentration of half-maximal effect; nearly all actives have a fitted effect of over 55% in size
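DMSO vehicle served as the neutral condition. Each well held 2,000 cells given 5-fluorouridine plus compound; after 16 hr at 37 °C/5% CO2, ONE-Glo was added and luciferase measured 30 min later.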
DT40 TDP1 CPT = qHTS for Inhibitors of human tyrosyl-DNA phosphodiesterase 1 (TDP1): qHTS in cells in presence of CPT | chicken DT40 Tdp1-/-;hTDP1 cells + 20 nM CPT, ATP luminescence, 48 h | Potency, µM (top dose mostly 46.2 µM), without a hit: at the highest dose activity change, negative = growth inhibition, most hits filed as inhibitors | actives 12% (n = 420,000); note: potency is the fitted concentration of half-maximal effect; nearly all actives have a fitted effect of over 55% in size
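Cell growth measured by CellTiter-Glo luminescence after a minimum 48 h, 37 C compound exposure with 20 nM CPT in Tdp1-knockout DT40 cells stably expressing hTDP1, seeded 400/well; qHTS titration format.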
HT1080NT lethal = qHTS for induction of synthetic lethality in tumor cells producing 2HG: qHTS for the HT-1080-NT fibrosarcoma cell line; Potency, µM (series often up to 46.1 µM), inactives show at the top dose activity, negative = less viability, most hits filed as cytotoxic; actives 1.6% (n = 360,000); HT-1080-NT fibrosarcoma viability, CellTiter-Glo ATP luminescence, 48 h;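 note: NT is the 2HG producing partner of a matched IDH1 knockdown line; potency is the fitted concentration of half-maximal effect; 0% = DMSO-treated cells and -100% = media-only wells without cells; nearly all actives have a fitted effect of over 55% in size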
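Fibrosarcoma NT cells, 750 per well in 5% FBS RPMI, were exposed to compound for 48 hours. Viability: CellTiter-Glo luminescence.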
Numbers without * were called inactive. Most compounds without a hit are left out; they make up all but 19% or so of the library. Unless noted, calls come from the whole dose curve; as a rule, active = well fitted curve in the direction sought with a large enough effect; inconclusive = small, poorly fitted or top-dose-only effect, or another doubt; inactive = no such curve, though single readings can be large; an effect the other way counts as inactive or inconclusive. Unless noted, % is set by controls: 0 for no effect and ±100 for the full control effect.

CCCCCCCCCC(=O)N[C@@H]1c2cc(OC)c(OC)cc2C[C@H]1OCc1ccccc1 was read as DT40 TDP1 no CPT -14.0%, IL-1B inflam inh 82.4, HT1080 IDH1KD tx 7.1%, ELG1 repair inh -2.4%, DT40 TDP1 CPT -16.6% and HT1080NT lethal 0.4%.
O=[N+]([O-])c1cc2c(cc1/C=N/Nc1nc(N3CCCC3)nc(N3CCCC3)n1)OCO2 was read as DT40 TDP1 no CPT -22.7%, IL-1B inflam inh 13.2, HT1080 IDH1KD tx 17.2%, ELG1 repair inh inconclusive, DT40 TDP1 CPT -0.2% and HT1080NT lethal 7.9%.
`CCCn1nc(NS(=O)(=O)c2cccc3nonc23)c2cc3cccc(C)c3nc21` gave DT40 TDP1 no CPT -27.8%, IL-1B inflam inh 12.9, HT1080 IDH1KD tx -2.1%, ELG1 repair inh -4.9%, DT40 TDP1 CPT -23.9% and HT1080NT lethal -24.7%.
Screening Cc1ccc2c(c1)N(C(=O)N1CCC(C(=O)NCc3cccs3)CC1)CC(C)O2 (stereo not given) returned DT40 TDP1 no CPT 18.4µM* and DT40 TDP1 CPT inconclusive.
For CCCCCCCCN1C(=O)[C@H](CC(=O)NCCCCc2ccccc2)C[C@@]2(C(=O)OCC)CCCC=C12 the results were DT40 TDP1 no CPT inconclusive, IL-1B inflam inh -24.7, HT1080 IDH1KD tx inconclusive, DT40 TDP1 CPT inconclusive and HT1080NT lethal inconclusive.
`CCCCN(C(=O)c1cccc(S(=O)(=O)N2CCN(Cc3ccccc3)CC2)c1)c1ccccc1` gave DT40 TDP1 no CPT 16.4µM*, IL-1B inflam inh -16.5, HT1080 IDH1KD tx inconclusive, ELG1 repair inh 2.9%, DT40 TDP1 CPT inconclusive and HT1080NT lethal -5.5%.
Screening CC(C)C(NC(=O)COc1ccc2ccccc2c1)C(=O)N/N=C/C=C/c1ccccc1 (stereo not given) returned DT40 TDP1 no CPT inconclusive, IL-1B inflam inh -0.5, HT1080 IDH1KD tx 3.5%, ELG1 repair inh -21.7%, DT40 TDP1 CPT 12.6µM* and HT1080NT lethal -0.7%.
Screening CN1CCN(NC(=O)c2ccc(Cl)c(S(=O)(=O)Nc3ccc(Cl)cc3)c2)CC1 returned DT40 TDP1 no CPT 7.1%, IL-1B inflam inh -12.7, HT1080 IDH1KD tx -0.4%, ELG1 repair inh 14.1%, DT40 TDP1 CPT -1.1% and HT1080NT lethal 0.0%.
Cc1cccc(-n2c(=O)cc(N3CCN(c4ccc(F)cc4)CC3)[nH]c2=O)c1 was read as DT40 TDP1 no CPT 18.4µM*, IL-1B inflam inh 14.5, HT1080 IDH1KD tx 1.1%, ELG1 repair inh inconclusive, DT40 TDP1 CPT inconclusive and HT1080NT lethal -0.1%.
Cc1ccc(CNC(=O)c2c(C)oc3ncnc(N4CCOCC4)c23)cc1 was read as DT40 TDP1 no CPT -26.8% and DT40 TDP1 CPT -21.8%.
`COC(=O)[C@]12CCCCC=C1N(Cc1ccc3c(c1)OCO3)C(=O)[C@H](CC(=O)NCc1cccc(C(F)(F)F)c1)C2` gave DT40 TDP1 no CPT inconclusive, IL-1B inflam inh -18.0, HT1080 IDH1KD tx inconclusive, DT40 TDP1 CPT inconclusive and HT1080NT lethal inconclusive.
COc1ccc(Cn2c(=O)c3[nH]cnc3n(-c3ccccc3C)c2=O)cc1 was read as DT40 TDP1 no CPT 5.17µM*, IL-1B inflam inh 35.5, HT1080 IDH1KD tx 11.6µM*, ELG1 repair inh -0.8%, DT40 TDP1 CPT 3.66µM* and HT1080NT lethal 11.6µM*.

From PubChem
